Source: PubChem
In the library only some 2.4% were active in any assay of this set; here they are far more common.
D2 ag-1: activates the human D2 dopamine receptor. P14416. HEK293 T-REx D2 cells, calcium flux agonist mode. activation, % at 2 µM. 340,000 tested, 0.53% active;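 active = activation over 3 SD above normal in the single-dose calcium agonist read, cut at about 30% in these data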
Target sequence (P14416 whole entry, looked up): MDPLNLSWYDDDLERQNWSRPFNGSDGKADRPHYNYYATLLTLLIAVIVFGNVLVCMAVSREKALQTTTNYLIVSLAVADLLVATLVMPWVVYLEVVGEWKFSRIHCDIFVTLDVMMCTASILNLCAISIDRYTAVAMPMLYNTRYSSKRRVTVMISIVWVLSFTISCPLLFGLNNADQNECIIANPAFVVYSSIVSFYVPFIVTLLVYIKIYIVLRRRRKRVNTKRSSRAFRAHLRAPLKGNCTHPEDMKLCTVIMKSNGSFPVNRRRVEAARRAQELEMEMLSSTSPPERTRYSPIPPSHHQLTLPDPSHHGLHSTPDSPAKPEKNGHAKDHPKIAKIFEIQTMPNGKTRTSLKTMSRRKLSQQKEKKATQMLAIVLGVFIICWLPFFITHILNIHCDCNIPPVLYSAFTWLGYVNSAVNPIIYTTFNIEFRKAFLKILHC
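Agonism is scored from calcium flux in a force-coupled, inducible HEK293 cell line expressing D2, read kinetically for 180 s after compound addition against dopamine controls.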
D2 antag: antagonizes the human D2 dopamine receptor. P14416. HEK293 TREx D2 cells, calcium flux, dopamine EC80. inhibition, % at 10 µM. 340,000 tested, 2% active; in the data active = inhibition above about 30%; inactive = below that, where a call was filed
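Dopamine at EC80 is the agonist stimulus; test compounds precede it by 180 s. Calcium flux read kinetically in a force-coupled, inducible HEK293 T-REx D2 cell line.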
D2 PAM-1: potentiates the human D2 dopamine receptor allosterically; P14416; DiscoveRx D2 beta-arrestin cells, luminescence, 90 min; 100% = 57 uM dopamine signal; potentiation, % (no concentration beside the values); 360,000 tested, 0.23% active; AID 624464; in the data active = potentiation above about 50%; inconclusive = mostly about 30% to 49%
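PathHunter beta-arrestin assay in DiscoveRx D2 cells. Compounds were added with an EC20 of dopamine (50 nM final) for 90 min at 37 deg C. Luminescence was read 1 h after detection reagent, with 57 uM dopamine as the EC100 control.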
D2 ag-2: agonists of human D2 dopamine receptor (beta-arrestin); 360,000 tested, 0.084% active; DiscoveRx PathHunter D2 beta-arrestin, luminescence, 90 min; 100% = 57 uM dopamine signal; P14416; activation, % (concentration not given with the values); in the data active = activation above about 40%; inconclusive = between about 15% and that limit
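DiscoveRx PathHunter D2 beta-arrestin cells (2,100/well) attached overnight, then compound-stimulated 90 min at 37 C in HBSS/10 mM HEPES/0.1% Tween-20 buffer; beta-galactosidase complementation read by luminescence after 1 h at ambient temperature. Dopamine 57 uM final (EC100) as control.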
D2 PAM-2: D2 dopamine receptor (human) potentiation. P14416. HEK293 T-REx D2, calcium flux, EC20 dopamine potentiation. potentiation, % at 10 µM. 340,000 tested, 0.34% active;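 active = potentiation over 3 SD above the plate norm, cut at about 30% in these data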
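Potentiation of an EC20 dopamine calcium response measured kinetically over 180 s, after a preceding 180 s compound-only read flagging agonists. Cells: inducible Hek293 Trex D2 line, 4000/well, cultured overnight at 30 C before dye loading.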
D3 ag: confirmation of human D3 dopamine receptor agonists, beta-arrestin; shares compounds with D2 ag-1; DiscoveRx D3 beta-arrestin cells, luminescence, 90 min; Potency, µM (series often up to 76.9 µM), most hits filed as activators; 2,300 tested, 4% active; note: nearly all actives have a fitted effect of over 70% in size
D2 ag-3: D2 receptor agonism, beta-arrestin counterscreen; shares compounds with D2 ag-1; DiscoveRx PathHunter D2 beta-arrestin, luminescence, 90 min; response scale: percent relative to full dopamine signal; Potency, µM (doses to about 76.9 µM), usual class: activators; 2,300 tested, 5.9% active; AID 720507; note: nearly all actives have a fitted effect of over 70% in size
Each line names hits and unclear results; the compound was inactive in the other large screens (follow-up assays come after a bar, where shown). Unless noted, calls come from the whole dose curve; as a rule, active = well fitted activation curve with a large enough effect; inconclusive = small, poorly fitted or top-dose-only effect; inactive = flat fitted curve, though single readings scatter.

Nc1nonc1-n1nnc(C(=O)N/N=C/c2cccs2)c1-c1ccc2c(c1)OCO2	none | D3 ag inactive | D2 ag-3 inactive
CC(=O)Nc1ccc(NC(=O)CN2CCN(c3ccccn3)CC2)cc1	D2 ag-1 81.7, D2 antag 84.2, D2 ag-2 inconclusive | D3 ag inconclusive | D2 ag-3 inconclusive
CC(C)CN1CCN(Cc2cccn2-c2ccccn2)CC1CCO (stereo not given)	none
COC(=O)C1CCN(Cc2cn(Cc3ccccc3)nc2-c2cc3ccccc3o2)CC1	D2 ag-1 36.6 | D3 ag inactive | D2 ag-3 inactive
COc1cc(C(CCN2CCN(c3ccccc3)CC2)c2c(OC)cc(OC)c3c(C)cc(=O)oc23)cc(OC)c1OC (stereo not given)	none | D3 ag inactive | D2 ag-3 inactive
O=C1C=C(/C=C/c2ccccc2)C[C@@H](c2ccc(F)cc2)C1	none | D3 ag inactive | D2 ag-3 inactive
COc1ccc(C(=O)Nc2ccc3nc(SCC(=O)N(C)c4ccccc4)sc3c2)cc1	none (no result: D2 ag-1, D2 antag, D2 PAM-1, D2 ag-2)
O=c1[nH]c(C2CCCN(S(=O)(=O)c3ccc(F)cc3)C2)nc2c1nnn2Cc1ccc(F)cc1 (stereo not given)	D2 antag 67.8 | D3 ag inactive | D2 ag-3 inactive
COC(=O)c1ccc(CN2C(=O)c3ccccc3C2=O)cc1	none
CCc1ccc(NC(=O)CN2C(=O)C(c3ccc(Cl)cc3)=NC23CCCCC3)cc1	none (no result: D2 antag, D2 PAM-1, D2 ag-2)
Cc1n[nH]c(C)c1CCC(=O)N/N=C/c1cccs1	none | D3 ag inactive | D2 ag-3 inactive
Fc1ccc(Nc2nc3nonc3nc2Nc2cccc(C(F)(F)F)c2)cc1	none (no result: D2 ag-1, D2 antag, D2 PAM-1, D2 ag-2)
COc1cc2c(cc1OC)C1CC(=O)C(CC(C)C)CN1CC2 (stereo not given)	D2 ag-1 48 | D3 ag inactive | D2 ag-3 inactive
CCOC(=O)c1nnn(-c2nonc2N)c1CN1CCCCCC1	none
CCOc1ccccc1NC(=O)Nc1ccc2c(c1)OCO2	none
CCOc1ccccc1N1CCN(Cc2cccc(OC)c2OC)CC1	D2 antag 87 | D3 ag inactive | D2 ag-3 inactive
CCOCC(=O)Nc1nc2ccc(OC)cc2s1	none (no result: D2 PAM-2)
CCCc1cc(=O)[nH]c(SCC(=O)N2CCOCC2)n1	none
CCOC(=O)C1CCN(CC(O)COc2ccc(C(C)=O)cc2)CC1 (stereo not given)	D2 ag-1 41.0, D2 antag 30.8 | D3 ag inactive | D2 ag-3 inactive
Cc1ccc(-c2c(C(=O)N/N=C/c3ccoc3)nnn2-c2nonc2N)cc1	none | D3 ag inactive | D2 ag-3 inactive
CC(C)[C@H](Nc1ccc(S(=O)(=O)N2CCOCC2)cc1[N+](=O)[O-])C(=O)OCC(=O)N(C(C)C)C(C)C	none | D3 ag inactive | D2 ag-3 inactive
COc1ccccc1NC(=O)CSc1nnc(NC(=O)Nc2ccc(C)cc2)s1	none (no result: D2 antag, D2 PAM-1, D2 ag-2)
C/C=C/c1cc(CN2CCN(c3ccccc3)CC2)c(O)c(OC)c1	none (no result: D2 ag-1, D2 antag) | D3 ag inactive | D2 ag-3 inactive
O=C(NCCN1CCN(c2cccc(Cl)c2)CC1)C1CCCN(S(=O)(=O)c2cnc[nH]2)C1 (stereo not given)	D2 ag-1 81, D2 antag 81 | D3 ag inconclusive | D2 ag-3 inconclusive
CCN(CC)S(=O)(=O)c1ccc(NC(=O)c2cc(C(=O)OC)cc([N+](=O)[O-])c2)cc1	D2 ag-1 46.4 | D3 ag inactive | D2 ag-3 inactive
COc1cccc(CN2CCN(Cc3cc(OC)c(OC)c(OC)c3)CC2)c1OC	none | D3 ag inactive | D2 ag-3 inactive
CN(C)c1ccc(/C=N/N(CCO)C2=NS(=O)(=O)c3ccccc32)cc1	none | D3 ag inactive | D2 ag-3 inactive
Cc1cc(C)n2nc(-c3ccc(F)cc3)nc2n1	none (no result: D2 ag-1, D2 antag, D2 PAM-2) | D3 ag inactive | D2 ag-3 inactive
O=C(CCN1CCN(c2ccccc2)CC1)N/N=C/c1ccc(O)c(O)c1O	D2 ag-1 83, D2 antag 78 | D3 ag inconclusive | D2 ag-3 32µM
O=C(COc1ccc(S(=O)(=O)NC2CCCCC2)cc1)Nc1ccc(C(F)(F)F)cc1	none (no result: D2 antag, D2 PAM-1, D2 ag-2)
COc1cc(Cn2cnnn2)ccc1O	none | D3 ag inactive | D2 ag-3 inactive
CCCCN(CC)CCCNC(=S)Nc1ccc2nc(N3CCN(C)CC3)cc(C)c2c1	D2 ag-1 71, D2 antag 40 | D3 ag inactive | D2 ag-3 inactive
CCn1c(N2CCN(S(=O)(=O)c3ccccc3)CC2)nc2ccccc21	D2 ag-2 inconclusive | D3 ag inconclusive | D2 ag-3 inactive
Cc1csc(NC(=O)c2cnc3ccccc3n2)n1	none | D3 ag inactive | D2 ag-3 inactive
O=C(Nc1ccccc1C(=O)O)c1cccc(NC(=O)c2ccco2)c1	none (no result: D2 ag-1, D2 antag, D2 PAM-2)
CCc1ccccc1NC(=O)CCNS(=O)(=O)c1ccc2c(c1)CCCC(=O)N2	none (no result: D2 antag, D2 PAM-1, D2 ag-2)
O=C(CCSc1ccc(F)cc1)NNC(=O)c1ccccc1Cl	none | D3 ag inactive | D2 ag-3 inactive
O=C(NCc1ccccc1Cl)c1cc2c(s1)-c1ccc(Cl)cc1SC2	none (no result: D2 antag, D2 PAM-1, D2 ag-2)
O=C(CN1CCN(c2ccccn2)CC1)Nc1ccc2ccccc2c1	none | D3 ag inactive | D2 ag-3 inactive
Cc1ccccc1NCc1cccn1-c1nnc(N2CCC(C)CC2)s1	none (no result: D2 antag, D2 PAM-1, D2 ag-2)
CCOc1ccc(N(C(=O)Cn2nnc3ccccc32)C(C(=O)NC(C)(C)CC)c2cccn2C)cc1 (stereo not given)	none
N#CC[C@H](Cc1ccccc1)N1CCN(CCc2ccccc2)CCC1=O	D2 ag-1 50, D2 antag 34 | D3 ag inactive | D2 ag-3 inactive
COc1ccc(CC(=O)OCC(=O)Nc2ccc3[nH]c(=O)[nH]c3c2)cc1	D2 PAM-1 inconclusive
COC(=O)C1=C(C)OC(N)=C(C#N)C1c1cc2cc(C)ccc2nc1Cl (stereo not given)	none
O=c1c2ccccc2ncn1Cc1ccccc1	none
S=C(NCc1ccccn1)Nc1ccccc1	none | D3 ag inactive | D2 ag-3 inactive
Nc1nc2ccccc2n1/N=C/c1ccc([N+](=O)[O-])s1	none | D3 ag inconclusive | D2 ag-3 inactive
CCC(C)Nc1ccc(NC(C)CC)cc1 (stereo not given)	none | D3 ag inactive | D2 ag-3 inactive
CCOc1ccc(CCNC(=O)C2CCC(CNS(=O)(=O)c3ccc(Cl)cc3)CC2)cc1OCC (stereo not given)	none (no result: D2 antag, D2 PAM-1, D2 ag-2)
COc1cccc(NC(=O)Cn2c(=O)n(CCc3ccccc3)c(=O)c3c4c(sc32)CN(C(C)=O)CC4)c1	none (no result: D2 antag, D2 PAM-1, D2 ag-2)
CCN1CCc2c(C#N)c(N3CCCCC3)nc(NCc3ccccc3)c2C1	none
CCn1c(N2CCN(S(=O)(=O)c3ccccc3C(F)(F)F)CC2)nc2ccccc21	D2 ag-2 inconclusive | D3 ag 13µM | D2 ag-3 inconclusive
Cc1cc(=O)oc2cc(OCC(O)CN3CCN(c4ccccc4)CC3)ccc12 (stereo not given)	D2 ag-1 89.9, D2 antag 71.9, D2 ag-2 52.3 | D3 ag inactive | D2 ag-3 inconclusive
COC(=O)c1cc2c(ccn2-c2ccc(F)cc2)n1Cc1ccc(OC)cc1	none | D3 ag inactive | D2 ag-3 inconclusive
